Assay outcomes from PubChem BioAssay.
PABP1 MLLE inh – blocks PAM2 peptide binding to the PABP1 MLLE domain; GST-MLLE / FITC-PAM2 fluorescence polarization; inhibition, % at 20 µM; 0.36% of 360,000 active; AID 588489; in the data active means inhibition above about 35%, passing the limit was not always enough
eIF4H FP inh – inhibitors of RNA binding by human eIF4H; Q15056; eIF4H fluorescence polarization binding assay; inhibition, % at 35 µM; 0.94% of 290,000 active;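 further: calls also rest on retests at 20 µM and on dose response follow-up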
PERK inh – inhibitors of human PERK kinase; CHO PERK-DD fusion, SEAP luminescence translation reporter; inhibition, % at 5.6 µM; 0.17% of 220,000 active; AID 1416;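 active means inhibition above the mean inhibition of all tested compounds plus 3 SD, set separately per screening campaign, cut at about 2.9% in these data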;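 further: PERK kinase domain activated by AP20187 dimerizer at 100 nM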
PABP FP inh – PABP-poly(A) binding inhibition; P11940; PABP-poly(A) RNA binding, fluorescence polarization; inhibition, % at 35 µM; 1% of 290,000 active; AID 2014;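 further: calls also rest on retests at 20 µM and on dose response follow-up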
eIF4E-4G inh – inhibitors of eIF4E and eIF4G interaction in translation initiation; TR-FRET eIF4E-eIF4GI(517-606) binding, 2 h; inhibition, % at 21.7 µM; 0.37% of 220,000 active; AID 782;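 active means inhibition above about 30%, limit read from the data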
Of the large screens only hits and unclear results are named; the others gave an inactive call; [ ] = another dose, or the depositor's remark. An excerpt weighted towards active compounds, which were near 1.6% of everything screened. Unless noted, how the calls were made is not given here.

Cc1ccc(S(=O)(=O)Nc2cccnc2)cc1	none
O=C(Nc1ccc2c(c1)N(S(=O)(=O)c1cccs1)CCC2)c1c(F)cccc1F	none (no result: eIF4H FP inh, PERK inh, PABP FP inh, eIF4E-4G inh)
CC(C)CNS(=O)(=O)c1ccc(S(=O)(=O)N2CCC3(CC2)OCCO3)cc1	eIF4H FP inh inconclusive, PABP FP inh active
Cc1ccc[n+](-c2[nH]c(=O)sc2/C=N/N=C(\[O-])c2cccnc2)c1	none (no result: PERK inh, eIF4E-4G inh)
N#CC1=C(N)n2c(s/c(=C\c3ccco3)c2=O)=C(C#N)C1c1ccco1 (stereo unspecified)	eIF4H FP inh 99, PABP FP inh 86
O=C1/C(=C/c2ccccn2)SC(=S)N1Cc1ccccc1	none
CN(Cc1cccnc1)Cc1c(C(=O)N2CCc3ccccc3C2)nc2ccc(Cl)cn12	PABP FP inh 36.7
N#CC1=C(N)C2=C(N3CCCCC3)CCCC2C1(C#N)C#N (stereo unspecified)	PABP1 MLLE inh 39, eIF4H FP inh 110, PABP FP inh 112
O=C(O)c1cccc(-n2cccc2/C=C\[N+](=O)[O-])c1	PABP FP inh 58
Cc1cccc(NC(=S)NNC(=O)c2ccco2)c1	PERK inh 3.1
O=C(CN1C(=O)/C(=C/c2ccco2)SC1=S)Nc1ccc(C(=O)O)c(O)c1	eIF4H FP inh 92, PABP FP inh 82 (no result: PERK inh, eIF4E-4G inh)
O=C(CCl)Nc1ccc(N=Nc2ccccc2)cc1	eIF4H FP inh active
CC(NC(=O)c1ccc(Cn2cc([N+](=O)[O-])cn2)o1)c1ccccc1 (stereo unspecified)	eIF4E-4G inh 36[fluorescence artefact?]
CCCC(=O)Nc1sc2c(c1C#N)CCCC2	none
COc1ccccc1OCC(=O)N(Cc1nc(-c2ccccc2)no1)C(C)C	none (no result: PERK inh, eIF4E-4G inh)
C/C(=N/N=C(\C)c1ccccc1O)c1ccccc1O	PABP FP inh 66.2 (no result: PERK inh, eIF4E-4G inh)
CCCc1nnc(NC(=O)CCC(=O)N2CCN(S(=O)(=O)c3ccc(F)cc3)CC2)s1	none
CCCCCC(=O)Nc1cccc(C2=NOC3(C2)C[C@H](C(N)=O)N(C(=O)CC#N)C3)c1 (stereo partly specified)	PABP FP inh 67 (no result: PABP1 MLLE inh, PERK inh)
O=C(N1CCc2[nH]c3ccccc3c2C1)C(F)(F)F	none (no result: PERK inh, eIF4E-4G inh)
COc1ccc(S(=O)(=O)NCc2ccc3c(c2)cc(C)n3C)cc1	PABP1 MLLE inh 49, eIF4H FP inh 64, PABP FP inh 74
N#CC(c1nc2ccccc2nc1N1CCCC1)S(=O)(=O)c1ccccc1 (stereo unspecified)	eIF4H FP inh inconclusive, PABP FP inh inconclusive
O=[N+]([O-])c1ccc(-c2nn(-c3ccccc3)cc2/C=N/n2c(-c3ccncc3)n[nH]c2=S)cc1	none
CCOC(=O)/C(C#N)=C/c1c(Oc2cccc(C)c2)nc2c(C)cccn2c1=O	none
CCOC(=O)Cc1c(C)nc2c(-c3ccccc3)c(C)nn2c1C	none
Cc1ccc(C(=O)O)cc1-c1ccc(C=C2C(=O)c3ccccc3C2=O)o1	none
O=C(Nc1nnc(C2CCCCC2)s1)C1CC(=O)N(c2ccccc2)C1 (stereo unspecified)	none (no result: PERK inh, eIF4E-4G inh)
CCc1ccc(NC(=O)CCS(=O)(=O)c2ccc(Br)cc2)cc1	none (no result: PERK inh, eIF4E-4G inh)
COc1cc(CN2CCN(C(=O)CC(C)C)CC2)cc(OC)c1OC	none
c1ccc2nc3c(nc2c1)CCc1nonc1-3	none
Cc1c(Cl)cccc1NC(=S)NNc1ncc(C(F)(F)F)cc1Cl	PABP1 MLLE inh 36.5
CSc1nc(O)c(C2OC(=O)c3ccccc32)c(=O)[nH]1 (stereo unspecified)	PERK inh 2.9
COc1ccc(CCN(Cc2cccs2)S(=O)(=O)c2ccc(S(=O)(=O)N3CCC(C)CC3)cc2)cc1OC	none
CCN(CC)C(=O)/C(NC(=O)c1ccccc1)=C(/Sc1ncccn1)c1ccccc1	none
O=C1CC(c2ccco2)Sc2nc3ccccc3n21 (stereo unspecified)	eIF4H FP inh 89, PABP FP inh 63
CC(C)(C)OC(=O)NC(Cc1ccccc1)C(=O)N1CCC(C(=O)NCC(=O)Nc2ccc(F)cc2)CC1 (stereo unspecified)	PABP1 MLLE inh 37.9, eIF4H FP inh inconclusive, PABP FP inh inconclusive (no result: PERK inh, eIF4E-4G inh)
CCCCCCCCOC(=O)c1c(CSC(=N)N)n(C)c2cc(Br)c(OC(C)=O)cc12	none
C/C(=N\NC(N)=O)c1ccccc1Cl	eIF4H FP inh 106, PABP FP inh 60
C=CCn1c(SCC(=O)Nc2ccc(-c3nc4ccc(C)cc4s3)cc2)nnc1-c1ccccc1	eIF4E-4G inh 33[fluorescence artefact?]
CC(=O)Nc1ccc(SC[C@H](C)CN2CC[C@H](C(C)(C)C)CCC2=O)cc1	PABP1 MLLE inh 46 (no result: eIF4H FP inh, PERK inh, PABP FP inh, eIF4E-4G inh)
CCCCn1c(=NC(=O)c2ccc3c(c2)OCO3)c(C#N)cc2c(=O)n3cccc(C)c3nc21	eIF4H FP inh 81, PABP FP inh 58
